# A selection: hits, their analogues and other compounds. The true share with any hit is near 3.4%.
# FBW7 activator = activators of human E3 ligase FBW7; Q969H0; AlphaScreen FBW7–phospho-cyclin E peptide binding, activator screen; normalized activity (activation), % at 26.1 µM; 650,000 compounds, 0.13% hits; in the data active = normalized activity above about 1.9%;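 also: purified mutant Fbw7 with reduced substrate affinity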
# MITF primary = human MITF inhibition, primary screen | O75030 | AlphaScreen MITF homodimerization, bead proximity signal | inhibition, % at 2.6 µM | 650,000 compounds, 0.91% hits | AID 1259374; in the data active = inhibition above about 50%;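 also: 0% = vehicle wells with protein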
# Target sequence (O75030 whole entry, looked up): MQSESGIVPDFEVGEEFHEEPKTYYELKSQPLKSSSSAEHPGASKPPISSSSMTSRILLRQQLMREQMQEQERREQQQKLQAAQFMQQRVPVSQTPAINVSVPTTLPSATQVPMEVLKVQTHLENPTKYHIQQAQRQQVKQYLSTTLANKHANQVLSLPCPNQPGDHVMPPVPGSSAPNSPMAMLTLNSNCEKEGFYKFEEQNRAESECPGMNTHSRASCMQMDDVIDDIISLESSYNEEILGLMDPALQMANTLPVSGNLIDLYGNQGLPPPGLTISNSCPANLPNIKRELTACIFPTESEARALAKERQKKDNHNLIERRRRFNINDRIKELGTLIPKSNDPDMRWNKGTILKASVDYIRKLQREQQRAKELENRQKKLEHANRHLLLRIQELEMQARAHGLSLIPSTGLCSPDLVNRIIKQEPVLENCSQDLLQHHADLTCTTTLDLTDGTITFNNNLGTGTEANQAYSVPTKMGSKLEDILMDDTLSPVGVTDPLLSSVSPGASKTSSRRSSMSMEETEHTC
# GPR151 activ = human GPR151 activation; PathHunter beta-arrestin GPR151 cells, luminescence; activation, % at 11.2 µM; 650,000 compounds, 1% hits; AID 1508602; in the data active = activation above about 4.9%;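 also: 0% = median of compound wells and 100% = cells with positive control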
# TEAD-YAP inh = TEAD-YAP interaction inhibition | 640,000 compounds, 1.4% hits | inhibition, % at 9.12 µM | HEK-TIYL cells, TEAD-Gal4/YAP UAS-luciferase luminescence; in the data active = inhibition above about 32%;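 also: 0% = median of test compound wells and 100% = reference inhibitor wells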
# GPR151 conf act = human GPR151 activation, confirmation screen; activation, % at 11.2 µM; shares compounds with GPR151 activ; GPR151 PathHunter beta-arrestin cells, luminescence, 90 min; % of EA-reagent control over plate median; 6,700 tested, under 10 active; AID 1508609;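 active = mean percent activation across replicates above the confirmation screen cutoff of 4.91%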
# GPR119 counter = counter-screen for GPR151 activators: effect on human GPR119; shares compounds with GPR151 activ; GPR119 PathHunter beta-arrestin cells, luminescence, 90 min; 0 = compound-well median, 100 = enzyme-acceptor control; 6,700 compounds, 0.3% hits; activation, % at 11.2 µM;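 active = mean percent activation in the counterscreen above 29.09%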;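 also: counterscreen on off-target GPR119 to flag nonselective hits from the GPR151 activator screen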
# An asterisk follows results filed as active; / = no result given.
SMILES,FBW7 activator,MITF primary,GPR151 activ,TEAD-YAP inh,GPR151 conf act,GPR119 counter
CCCNC(=O)c1cccc(Nc2ccc(N3CCOCC3)cc2)n1,0,-2,1,3,/,/
CN(Cc1nc2ccccc2[nH]1)C1CCC(=O)N(Cc2cc3c(cc2Cl)OCO3)CC1 (centres undefined),0,2,2,-4,/,/
COc1cc(N2CCOCC2)ccc1Nc1cc(Nc2ccccc2C(N)=O)c(C(F)F)cn1,0,-5,0,-11,/,/
Cn1c(=O)c2c(NC(=O)c3c(F)cccc3F)ccnc2n(C)c1=O,0,6,10*,1,-1,3
Cc1cc(C)n(-c2cccc(CN(C)C(=O)Cn3nnnc3CN3CCC(C)CC3)c2)n1,0,2,5.7*,4,0,4
O=C(C[n+]1cc(=O)o[nH]1)N1CCC(CO)(Cc2ccccc2C(F)(F)F)CC1,0,2,-1,3,/,/
Cc1nc(-c2coc3cc(O)cc(O)c3c2=O)cs1,0,-13,-5,-34,/,/
CC1=C(C(=O)OC2CCCCC2)C(c2cc3c(cc2[N+](=O)[O-])OCO3)C2=C(CC(c3ccc(Cl)cc3)CC2=O)N1 (centres undefined),0,42,-1,10,/,/
N#Cc1ccc(OCC(=O)OCC(=O)Nc2ncc(Cl)cc2Cl)cc1,0,-4,5.6*,0,0,-8
O=C(NCCc1ccc(F)cc1)c1ccc([N+](=O)[O-])cc1Cl,0,11,11*,-83,0,7
c1coc(CNc2nc3ccccc3n2CCN2CCOCC2)c1,0,-11,9.8*,-19,0,19
CN(C(=O)CCl)c1nc(-c2ccc(F)cc2)cs1,0,-4,6.1*,-2,0,2
COc1ccc(NC(=O)CCCCCn2c(SCc3cc(=O)oc4cc(O)ccc34)nc3ccsc3c2=O)cc1,0,16,0,2,/,/
CC(C)COC(=O)c1ccc2c(c1)C1C=CCC1C(C(=O)O)N2 (centres undefined),0,29,0,4,/,/
C=CCOc1ccccc1CN1CCc2nnc(CNC(=O)C3CCC(=O)N3)n2CC1 (centres undefined),0,7,5.6*,-7,1,11
Cc1cc(OCCCN2CCOCC2)ccc1C(C)C,0,18,-1,-17,/,/
CC(C)CC1NC(=O)N(CC(=O)Nc2cccc(I)c2)C1=O (centres undefined),0,-4,8.8*,0,1,5
Cc1ccc(C(=O)OCC(=O)c2ccc(Cl)s2)cc1S(=O)(=O)N1CCOCC1,1,21,-3,-5,/,/
CCOc1ccc(/C=N/NC(=O)C(=O)NC2CC2)cc1,0,19,5.7*,-1,1,4
COc1ccc(N2C3=C(C(=O)CC(C)(C)C3)C(c3ccccc3)C3=C2c2ccccc2C3=O)cc1 (centres undefined),0,-8,5.6*,-6,0,-5
O=c1[nH]c(-c2ccco2)nc2ccccc12,0,3,1,-14,/,/
COC(=O)c1nc(N)sc1-c1ccc(Cl)c(Cl)c1,0,2,7.6*,-1,0,-4
COc1cc(/C=N/NC(=O)c2cc(-c3cccs3)[nH]n2)cc(OC)c1OC,0,5,2,-18,/,/
O=C(Nc1cc(C(F)(F)F)cc(C(F)(F)F)c1)C1CC1,0,12,10*,4,-1,-22
O=C(Nc1ccc(Br)cn1)C12CC3CC(CC(C3)C1)C2,0,16,-1,8,/,/
SMILES,FBW7 activator,MITF primary,GPR151 activ,TEAD-YAP inh,GPR151 conf act,GPR119 counter
CC(=O)Nc1ccc(NC(=O)c2oc3cc(C)c(C)cc3c2C)cc1,0,1,23*,-10,0,0
CC(=O)N1CCc2cc(Br)cc(S(=O)(=O)NC(C)(C)C)c21,0,18,0,12,/,/
C=CCN1C2=NCCCN2c2ccccc21,0,1,-1,6,/,/
CCOC(=O)c1cnc2cc(C(F)(F)F)ccc2c1Nc1cc(OC)ccc1OC,0,0,4.9*,6,-1,9
CC(C)n1cnc2c(NC3CC3)nc(Nc3nccc4ccccc34)nc21,0,6,2,14,/,/
FC(F)Oc1ccc(C2=CC(c3cccc(Cl)c3)n3nnnc3N2)cc1 (centres undefined),0,-4,0,-6,/,/
CCCN(CC(=O)Nc1ccccc1C)C(=O)CCl,0,3,8.4*,72*,0,-1
COc1ccc(C2CC(=O)C3=C(C2)NC(C)=C(C(=O)OC(C)C)C3c2ccccc2OC)cc1OC (centres undefined),1,14,-1,1,/,/
Cc1cccc(-n2ncc3c(N(CC(C)C)CC(C)C)ncnc32)c1,0,0,2,-12,/,/
COc1ccccc1C1C=C(c2ccc(I)cc2)Nc2ncnn21 (centres undefined),0,2,7.4*,3,0,-8
COc1cc2nc(Nc3ccccn3)nc(Nc3cc(OC)c(OC)c(OC)c3)c2cc1OC,0,8,7.3*,14,1,3
O=c1[nH]c(=O)n(-c2ccccc2Cl)c(O)c1C=NCCCn1ccnc1,0,19,4.9*,6,0,-3
O=C(c1ccc(CS(=O)(=O)Cc2ccc(F)cc2)o1)N1CCCCC1,0,7,5.3*,-3,0,-8
NC(=O)c1ccc(-c2cccc(C(=O)NCCc3ccc(O)cc3)n2)cc1,0,47,5.4*,18,1,6
Cc1sc2c(c1C)C(=O)NC(c1cn(Cc3ccccc3)c3ccccc13)N2 (centres undefined),0,-8,6.1*,-2,1,-1
Nc1ccc(C(=O)OCC(=O)N2N=C3/C(=C/c4ccco4)CCCC3C2c2ccco2)cc1 (centres undefined),0,6,-1,1,/,/
Cc1ccc(C2=NS(=O)(=O)N(C)C(C(=O)NCc3ccccn3)=C2)cc1,0,12,6.9*,6,0,-9
Cc1ccc(-c2cc(C(=O)NN)[nH]n2)cc1,0,15,-1,-4,/,/
Cc1ccccc1N(CC(=O)N1CCCC1)S(=O)(=O)c1ccc(Cl)cc1,0,19,0,-12,/,/
COc1cc2c(cc1NC(=O)c1cccc([N+](=O)[O-])c1)oc1ccccc12,0,8,6.9*,-1,1,0
Cc1cc(N)nc(-c2ccc(C(=O)N3CCN(C)CC3)cc2)n1,0,6,8.5*,-11,0,6
COc1cccn2c(C(=O)Nc3ccc(Cl)cc3)c(C(F)(F)F)nc12,0,10,14*,0,1,8
CC(C)(C)c1nnc(NC(=O)c2cccnc2Cl)s1,0,-9,2,-3,/,/
Cc1cc(C)nc(/N=C(\N)Nc2ccccc2)n1,0,3,-1,-1,/,/
COc1ccc(OC)c(NC(=O)Cn2ncc3c(=O)oc4ccccc4c32)c1,0,-4,0,1,/,/
COc1ccc(S(=O)(=O)Nc2cccc([N+](=O)[O-])c2)c(Cl)c1Cl,0,-3,5.2*,13,-1,-4
